Outcome and AC50 data for 7 molecules are collected here from PubChem BioAssay (EPA / NIEHS).

The source made the active and inactive calls. Rule for the calls: active = hit-call score of the fitted dose curve at least 0.9, where 1 is the maximum; inactive = score below 0.9.

As usually defined, the AC50 is the midpoint of the concentration-response curve, whichever way the signal moves.

Assay [1] can be described thus: ATG_CRE_CIS: Attagene CIS-FACTORIAL HepG2 Assay for human cAMP Responsive Element (CRE) binding protein 3 (AID 2282926). To be noted: HepG2 CRE cis-reporter, Attagene multiplexed mRNA; actives raise or lower the signal. A digest of the protocol:
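HepG2 cells transiently transfected with a multiplexed reporter library (CRE-driven unit among them) were dosed for 24 h. Reporter mRNA was quantified by RT-PCR, fluorescent labelling, HpaI digestion and capillary electrophoresis, with bidirectional fitting against DMSO baseline.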

Assay [2] deals with CCAAT/enhancer-binding protein beta (Homo sapiens) (UniProt P17676). The assay can be described thus: ATG_C_EBP_CIS: Attagene CIS-FACTORIAL HepG2 Assay for human CCAAT/Enhancer Binding Protein (C/EBP) beta (AID 2282927). The following applies: HepG2 Attagene cis-factorial transcription factor reporter; actives raise or lower the signal. The gist of the method: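 RT-PCR/capillary electrophoresis fluorescence of reporter mRNA, 24 h post-dose, in HepG2 cells carrying transfected cis-promoter reporter units. Bidirectional curve fitting against DMSO baseline captures gain or loss of signal.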

Assay [3] is described as follows: ATG_CMV_CIS: Attagene CIS-FACTORIAL HepG2 Assay for human CMV (Internal Marker) (AID 2282928).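 Note: endpoint acts as a background internal control marker rather than a target.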 The following applies: HepG2 CMV promoter reporter, transcription factor profiling; actives raise or lower the signal. A digest of the protocol: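 Endogenous transcription factor activity read in HepG2 via transfected cis-promoter reporter units. After 24 h dosing, reporter mRNA measured by RT-PCR/capillary electrophoresis; gain or loss of signal fit relative to DMSO.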

Assay [4] is described as follows: ATG_DR4_LXR_CIS: Attagene CIS-FACTORIAL HepG2 Assay for human Liver X Receptor (LXR), DR4 submotif (AID 2282929). The following applies: HepG2 Attagene DR4 cis-reporter, mRNA transcription; actives raise or lower the signal. A digest of the protocol: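 HepG2, transient MRTU transfection, cis-element (DR4) promoter; 24 h compound exposure; total RNA → oligo(dT) RT → PCR → 6-FAM primer extension → HpaI cut → CE. Gain/loss vs DMSO, bidirectional fit.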

The target of assay [5] is Aryl hydrocarbon receptor (Homo sapiens) (UniProt P35869). The assay can be described thus: ATG_Ahr_CIS: Attagene CIS-FACTORIAL HepG2 Assay for human Aryl Hydrocarbon Receptor (Ahr) (AID 2282930). The following applies: HepG2 AhR cis-factorial reporter transcription; actives raise or lower the signal. The gist of the method:
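HepG2 cells transiently transfected with cis-element-driven multiplexed reporter transcription units; endogenous transcription factor activity measured as reporter mRNA 24 h after dosing. RT-PCR, 6-FAM labelling, HpaI digestion, capillary electrophoresis; bidirectional fitting versus DMSO baseline.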

Assay [6] is described as follows: ATG_AP_1_CIS: Attagene CIS-FACTORIAL HepG2 Assay for human Activator Protein 1 (AP-1) (AID 2282931). To be noted: HepG2 Attagene cis-factorial AP-1 reporter mRNA; actives raise or lower the signal. A digest of the protocol:
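Transient MRTU transfection of HepG2 → 24 h chemical treatment → RNA isolation, RT-PCR, 6-FAM labelling, HpaI digest → capillary electrophoresis. Fit: bidirectional, DMSO negative control.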

Assay [7] is described as follows: ATG_AP_2_CIS: Attagene CIS-FACTORIAL HepG2 Assay for human Activator Protein 2 (AP-2) (AID 2282932). The following applies: HepG2 AP-2 cis-reporter, Attagene transcription factor profiling; actives raise or lower the signal. The gist of the method: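 Bidirectional curve fitting against DMSO was applied to reporter mRNA signals from HepG2 cells 24 h after dosing. Cis-promoter reporter units, transiently transfected, were read by RT-PCR plus capillary electrophoresis.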

Assay [8] is described as follows: ATG_BRE_CIS: Attagene CIS-FACTORIAL HepG2 Assay for human Bone Morphogenetic Protein (BMP) Response Element (BRE) (AID 2282933). The following applies: HepG2 BMP response element reporter, Attagene transcription factor profiling; actives raise or lower the signal. The gist of the method: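 Read-out: reporter mRNA induction quantified by RT-PCR and capillary electrophoresis after 24 h chemical exposure of transfected HepG2 cells. Endogenous factor activity on the BMP response element; gain or loss fitted against DMSO baseline.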

In assay [9] the target is Transcription factor E2F1 (Homo sapiens) (UniProt Q01094). Put plainly: ATG_E2F_CIS: Attagene CIS-FACTORIAL HepG2 Assay for human E2F Transcription Factor 1 (AID 2282935). To be noted: HepG2 Attagene cis-reporter, E2F reporter RNA transcripts; actives raise or lower the signal. The gist of the method: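 Multiplexed cis-reporter assay: HepG2, transient transfection, 24 h dosing, mRNA quantitation by labeled RT-PCR and CE.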

The nature of assay [10]: ATG_E_Box_CIS: Attagene CIS-FACTORIAL HepG2 Assay for human Enhancer Box (E-box) (AID 2282936). To be noted: HepG2 E-box cis-reporter transcription, actives raise or lower the signal. A digest of the protocol:
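Multiplexed CIS reporter system in transiently transfected HepG2 cells measures native transcription factor activity. Reporter RNA after 24 h exposure is profiled by RT-PCR-capillary electrophoresis.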

Assay [11] is described as follows: ATG_M_61_CIS: Attagene CIS-FACTORIAL HepG2 Assay for M61 Transcription Factor (Internal Marker) (AID 2282937). To be noted: HepG2 Attagene CIS-FACTORIAL M61 internal marker reporter; actives raise or lower the signal. The gist of the method:
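Human liver HepG2, transient MRTU transfection (cis promoter elements), 24 h compound. Total RNA → oligo(dT) RT → PCR → FAM label → HpaI → CE. Internal background marker; bidirectional fitting, DMSO = baseline.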

Assay [12] can be described thus: ATG_EGR_CIS: Attagene CIS-FACTORIAL HepG2 Assay for human Early Growth Response 1 (EGR1) (AID 2282938). To be noted: HepG2 Attagene CIS-FACTORIAL EGR reporter mRNA; actives raise or lower the signal. A digest of the protocol:
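Transient transfection of human HepG2 with multiple cis-regulated reporter units, chemical exposure 24 h, total RNA isolated. Reverse transcription, PCR, fluorescent labelling and capillary electrophoresis quantify reporter transcripts; activity fitted bidirectionally against DMSO.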

Assay [13] can be described thus: ATG_M_19_CIS: Attagene CIS-FACTORIAL HepG2 Assay for M19 Transcription Factor (Internal Marker) (AID 2282939). To be noted: HepG2 Attagene CIS-FACTORIAL M19 internal marker reporter; actives raise or lower the signal. A digest of the protocol: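 Readout: fluorescent reporter-transcript fragments by capillary electrophoresis after RT-PCR. Human HepG2 liver cells carried transfected MRTU constructs reporting endogenous transcription-factor activity; exposure 24 h. Gain or loss of signal fitted relative to DMSO.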

Assay [14] can be described thus: ATG_Ets_CIS: Attagene CIS-FACTORIAL HepG2 Assay for human Erythroblast Transformation Specific (ETS) (AID 2282941). The following applies: HepG2 ETS cis-reporter transcription, actives raise or lower the signal. A digest of the protocol: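 Steps: transfect HepG2 with multiple reporter units; treat compound 24 h; isolate RNA, DNase-treat, reverse-transcribe; PCR-amplify, label with 6-FAM, digest with HpaI; separate by capillary electrophoresis. Activity fitted both directions versus DMSO.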

For assay [15], the target named is Hepatocyte nuclear factor 3-beta (Homo sapiens) (UniProt Q9Y261). Put plainly: ATG_FoxA2_CIS: Attagene CIS-FACTORIAL HepG2 Assay for human Forkhead box A2 (FOXA2) (AID 2282942). To be noted: HepG2 cis-reporter transcription factor activity, 24 h; actives raise or lower the signal. The gist of the method: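 Transient MRTU transfection of HepG2 liver cells; 24 h treatment; total RNA → oligo(dT) RT → PCR → FAM primer extension → HpaI cut → CE. Bidirectional fit vs DMSO.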

Assay [16] in a line: ATG_FoxO_CIS: Attagene CIS-FACTORIAL HepG2 Assay for human Forkhead box O (FoxO) (AID 2282943). The following applies: HepG2 Attagene cis-reporter, FoxO element, mRNA; actives raise or lower the signal. A digest of the protocol:
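HepG2 cells transiently transfected with cis-promoter-driven multiple reporter transcription units; 24 h after chemical dosing, reporter mRNA quantified by RT-PCR, fluorescent primer extension, HpaI digestion and capillary electrophoresis. Bidirectional fitting versus DMSO baseline.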

Assay [17] can be described thus: ATG_GATA_CIS: Attagene CIS-FACTORIAL HepG2 Assay for human GATA Binding Protein (AID 2282944). The following applies: HepG2 GATA cis-element reporter, Attagene multiplex mRNA; actives raise or lower the signal. The gist of the method:
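Read-out: fluorescent reporter mRNA fragments resolved by capillary electrophoresis after RT-PCR. Human liver HepG2 cells carried transiently transfected cis-regulated reporter constructs; chemicals incubated 24 h; gain or loss of signal fitted relative to DMSO.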

The nature of assay [18]: ATG_GLI_CIS: Attagene CIS-FACTORIAL HepG2 Assay for human Zinc Finger Protein GLI1 (AID 2282945). To be noted: HepG2, Attagene cis-factorial reporter mRNA, GLI element; actives raise or lower the signal. The gist of the method:
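HepG2 cells transiently transfected with cis-promoter multiplexed reporter units report endogenous transcription factor activity. After 24 h chemical exposure, reporter mRNA was quantified by RT-PCR, 6-FAM labelling, HpaI digestion and capillary electrophoresis, with bidirectional fitting against DMSO.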

Sequence of Hepatocyte nuclear factor 3-beta (Homo sapiens) (Q9Y261 whole entry, looked up): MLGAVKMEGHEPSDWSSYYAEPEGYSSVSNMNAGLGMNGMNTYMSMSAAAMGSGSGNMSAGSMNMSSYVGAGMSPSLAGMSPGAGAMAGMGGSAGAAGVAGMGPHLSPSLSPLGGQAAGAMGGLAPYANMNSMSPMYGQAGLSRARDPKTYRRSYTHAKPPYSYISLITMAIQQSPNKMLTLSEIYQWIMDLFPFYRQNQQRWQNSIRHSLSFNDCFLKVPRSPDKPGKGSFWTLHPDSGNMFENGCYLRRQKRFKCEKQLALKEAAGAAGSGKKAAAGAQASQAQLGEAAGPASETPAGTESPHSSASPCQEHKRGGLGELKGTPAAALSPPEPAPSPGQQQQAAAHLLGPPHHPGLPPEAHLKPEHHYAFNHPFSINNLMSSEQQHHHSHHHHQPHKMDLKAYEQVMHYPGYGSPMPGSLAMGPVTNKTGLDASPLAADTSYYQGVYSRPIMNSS
Sequence of Transcription factor E2F1 (Homo sapiens) (Q01094 whole entry, looked up): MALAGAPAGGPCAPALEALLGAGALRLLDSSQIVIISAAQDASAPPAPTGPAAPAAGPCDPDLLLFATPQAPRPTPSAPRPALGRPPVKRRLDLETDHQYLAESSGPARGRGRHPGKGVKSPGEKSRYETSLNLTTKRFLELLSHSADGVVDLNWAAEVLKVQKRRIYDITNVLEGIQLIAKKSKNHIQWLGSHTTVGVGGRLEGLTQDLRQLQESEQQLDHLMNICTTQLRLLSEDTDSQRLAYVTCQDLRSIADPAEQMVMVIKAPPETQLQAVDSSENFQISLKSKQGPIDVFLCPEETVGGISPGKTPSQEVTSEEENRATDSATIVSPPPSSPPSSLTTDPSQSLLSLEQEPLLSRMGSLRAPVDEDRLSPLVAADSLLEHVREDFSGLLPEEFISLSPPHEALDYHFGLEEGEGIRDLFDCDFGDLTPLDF
Sequence of Aryl hydrocarbon receptor (Homo sapiens) (P35869 whole entry, looked up): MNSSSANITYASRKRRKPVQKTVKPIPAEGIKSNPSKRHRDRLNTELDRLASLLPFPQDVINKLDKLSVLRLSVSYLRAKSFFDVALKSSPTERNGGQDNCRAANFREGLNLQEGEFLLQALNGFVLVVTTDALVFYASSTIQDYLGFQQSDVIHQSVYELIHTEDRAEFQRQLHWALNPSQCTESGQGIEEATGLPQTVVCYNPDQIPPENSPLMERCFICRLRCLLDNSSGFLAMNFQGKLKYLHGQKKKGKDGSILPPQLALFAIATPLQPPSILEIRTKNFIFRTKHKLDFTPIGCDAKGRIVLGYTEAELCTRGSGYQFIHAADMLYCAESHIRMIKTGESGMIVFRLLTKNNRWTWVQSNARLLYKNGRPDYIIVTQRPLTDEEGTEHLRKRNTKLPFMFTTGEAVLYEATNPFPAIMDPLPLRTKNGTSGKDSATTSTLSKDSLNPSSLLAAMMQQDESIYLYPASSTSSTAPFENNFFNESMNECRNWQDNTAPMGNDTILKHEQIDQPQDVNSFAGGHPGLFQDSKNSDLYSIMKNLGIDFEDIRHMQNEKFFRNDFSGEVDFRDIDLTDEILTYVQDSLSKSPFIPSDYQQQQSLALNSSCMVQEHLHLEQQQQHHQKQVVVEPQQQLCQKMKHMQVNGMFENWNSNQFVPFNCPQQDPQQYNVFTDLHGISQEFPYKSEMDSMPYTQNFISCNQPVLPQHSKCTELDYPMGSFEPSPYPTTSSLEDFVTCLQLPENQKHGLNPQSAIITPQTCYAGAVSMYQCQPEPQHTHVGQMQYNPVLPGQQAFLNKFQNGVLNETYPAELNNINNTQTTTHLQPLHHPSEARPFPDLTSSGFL
Sequence of CCAAT/enhancer-binding protein beta (Homo sapiens) (P17676 whole entry, looked up): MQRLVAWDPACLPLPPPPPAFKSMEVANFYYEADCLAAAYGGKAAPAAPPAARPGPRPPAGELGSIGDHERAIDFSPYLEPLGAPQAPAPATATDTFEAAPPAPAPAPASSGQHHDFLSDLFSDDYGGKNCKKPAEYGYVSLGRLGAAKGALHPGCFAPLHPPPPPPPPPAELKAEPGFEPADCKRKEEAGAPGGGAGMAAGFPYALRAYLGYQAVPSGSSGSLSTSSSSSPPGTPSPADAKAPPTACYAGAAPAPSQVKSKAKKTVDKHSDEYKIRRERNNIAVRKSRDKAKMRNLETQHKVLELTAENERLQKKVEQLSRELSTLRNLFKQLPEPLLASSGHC

Consider `CC(=O)Nc1ccc(C)cc1C`, for which the result in [1], in assay [2], in assay [3], in assay [4], in [5] and in assay [6] was inactive. For the same molecule, the result in [7], in assay [8], in assay [9], in assay [10], in assay [11] and in assay [12] was inactive. The molecule was called inactive in assay [13], in [14], in [15], in assay [16], in assay [17] and in assay [18].

Consider `O=C(O)CCCCC1CCSS1` (configuration not stated), for which the outcome in assay [1], in assay [2], in assay [3], in assay [4], in assay [5] and in assay [6] was inactive. Further, the outcome in assay [7], in assay [8], in assay [9], in [10], in [11] and in assay [12] was inactive. For the same molecule, the outcome in [13], in assay [14], in assay [15], in [16], in assay [17] and in [18] was inactive.

Consider `OC1C(O)C(O)C(O)C(O)C1O` (configuration not stated), for which the molecule was classed as inactive in [1], in assay [2], in assay [3], in assay [4], in assay [6] and in assay [7]. Moreover, the result in assay [8], in assay [9], in [10], in assay [11], in assay [12] and in [13] was inactive. In addition, the molecule was classed as inactive in [14], in assay [16], in assay [17] and in assay [18]. For the same molecule, in [5], the AC50 is 70.3 µM (active).

Turning to `NC(=O)Nc1ccc(Cl)cc1`, the molecule was classed as inactive in assay [1], in [2], in assay [3], in assay [4], in assay [5] and in assay [6]. The outcome in assay [7], in assay [8], in assay [9], in [10], in [11] and in [12] was inactive. Besides, the molecule was called inactive in assay [13], in assay [15], in assay [16], in assay [17] and in assay [18].

As to `FC1(F)C(F)(F)C(F)(F)C2(F)C(F)(C1(F)F)C(F)(F)C(F)(F)C1(F)C(F)(F)C(F)(F)C(F)(F)C(F)(F)C12F` (configuration not stated), the molecule was classed as inactive in [1], in assay [2], in assay [3], in [4], in assay [5] and in [6]. The call in assay [7], in assay [8], in assay [9], in [10], in [11] and in assay [12] was inactive. Moreover, the result in [13], in assay [14], in [15], in [16] and in assay [18] was inactive.

`Clc1ccc2c(c1)C(N1CCNCC1)=Nc1ccccc1O2`: the molecule was classed as inactive in [1], in [3], in assay [4], in assay [6], in assay [7] and in assay [8]. Besides, the result in assay [9], in assay [10], in assay [11], in assay [13], in [14] and in assay [15] was inactive. Besides, the result in assay [16], in [17] and in [18] was inactive. The AC50 was 51 µM (active) in assay [2], 41.1 µM (active) in [5] and 26.6 µM (active) in assay [12].

As to `Cc1c(Cl)c(=O)oc2cc(O)ccc12`, the outcome in [1], in [4], in [5], in assay [6], in assay [7] and in assay [8] was inactive. Moreover, the molecule was called inactive in assay [9], in assay [10], in assay [11], in [12], in [13] and in assay [14]. Further, the result in assay [15], in assay [16] and in assay [18] was inactive. Besides, the AC50 is 129 µM (active) in assay [2] and 63 µM (active) in [3].
